The supplement of paper PMC3545927
This is one part of the list. The true hit rate is not given.

Biological target: furin, P09958
Experiment: furin cleavage Z-score vs untreated control; higher = more cleavage, active = 3.5 or more, inactive = 1 or less, 8 variable residues between constant flanks
Outline: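 Cleavage by purified furin was measured on 8-mer peptides fused to a cDNA oligonucleotide and held on magnetic beads by their N-terminus. Reactions (0.01 ml, 1:10 enzyme:substrate) ran 7.5, 15 or 30 min in 50 mM HEPES pH 7.5 with CaCl2 and NaCl. Released DNA was adapter-tagged by PCR and sequenced, with read counts giving abundance. Log counts versus furin-free reactions were lowess-adjusted and scaled by median absolute deviation to give the cleavage Z-score.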

furin, P09958, sequence (P09958 whole entry): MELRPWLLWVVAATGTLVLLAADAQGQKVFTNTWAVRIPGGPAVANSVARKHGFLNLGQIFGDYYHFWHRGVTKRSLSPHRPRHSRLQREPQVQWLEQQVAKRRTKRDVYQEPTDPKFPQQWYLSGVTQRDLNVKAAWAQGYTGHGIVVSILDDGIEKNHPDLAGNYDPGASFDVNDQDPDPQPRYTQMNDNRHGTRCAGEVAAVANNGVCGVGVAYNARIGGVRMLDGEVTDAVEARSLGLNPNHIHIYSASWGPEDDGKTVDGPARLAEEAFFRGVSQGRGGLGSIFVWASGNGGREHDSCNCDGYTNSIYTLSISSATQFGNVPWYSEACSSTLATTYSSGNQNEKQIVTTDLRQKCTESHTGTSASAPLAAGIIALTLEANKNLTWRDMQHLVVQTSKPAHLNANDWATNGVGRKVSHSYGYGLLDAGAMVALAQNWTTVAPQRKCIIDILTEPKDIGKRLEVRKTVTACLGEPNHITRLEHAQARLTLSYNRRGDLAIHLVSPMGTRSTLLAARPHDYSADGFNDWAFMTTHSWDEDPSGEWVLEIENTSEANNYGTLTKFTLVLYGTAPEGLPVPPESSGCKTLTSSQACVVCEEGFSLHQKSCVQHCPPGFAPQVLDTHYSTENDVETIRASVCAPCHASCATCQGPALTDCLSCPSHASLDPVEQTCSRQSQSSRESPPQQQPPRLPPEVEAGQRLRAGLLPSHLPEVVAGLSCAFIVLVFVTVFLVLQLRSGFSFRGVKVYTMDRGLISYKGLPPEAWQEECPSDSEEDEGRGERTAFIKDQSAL

Sequence | furin cleavage Z-score (7.5 min) | furin cleavage Z-score (15 min) | furin cleavage Z-score (30 min)
CAEWPCHRPSAGNASASA [HC2328] | 2.33 | 0.752 (inactive) | 0.743 (inactive)
CALRDIWDWIAGNASASA [HC1149] | -0.31 (inactive) | 1.9 | 1.08
CAMMNWSPTTAGNASASA [HC322] | -3.83 (inactive) | 0.346 (inactive) | -1.29 (inactive)
CALDLSGWFTAGNASASA [HC1643] | 1.07 | 0.845 (inactive) | -0.793 (inactive)
CAQALDCEIYAGNASASA [HC1591] | -1.45 (inactive) | 0.168 (inactive) | -0.351 (inactive)
CAKRGRKRRSAGNASASA [FS-1021] | 13.5 (active) | 12.1 (active) | 11.2 (active)
CATKADKRRSAGNASASA [FS-1093] | 1.16 | -0.227 (inactive) | 0.33 (inactive)
CATKDNFKRSAGNASASA [FS-727] | 2.99 | 1.62 | 3.93 (active)
CATDDDFERSAGNASASA [FS-629] | -0.626 (inactive) | -1.72 (inactive) | 0.0381 (inactive)
CAKRGREFRIAGNASASA [FS-909] | 0.58 (inactive) | -0.852 (inactive) | -0.651 (inactive)
CATKDRKRRSAGNASASA [FS-880] | 13.4 (active) | 13.2 (active) | 8.6 (active)
CARVTRYSNIAGNASASA [FS-2198] | -0.808 (inactive) | -0.0709 (inactive) | 0.615 (inactive)
CAEMVVCCSMAGNASASA [HC2126] | -1.21 (inactive) | -1.21 (inactive) | 0.778 (inactive)
CATTPGSGSWAGNASASA [HC42] | -0.496 (inactive) | -0.533 (inactive) | -0.629 (inactive)
CADDVVCCSMAGNASASA [HC2111] | -0.752 (inactive) | 0.00684 (inactive) | -0.0395 (inactive)
CAMEECSQHHAGNASASA [HC1775] | 1.05 | -0.421 (inactive) | 0.321 (inactive)
CARHRKHSPQAGNASASA [FS-2680] | 0.00638 (inactive) | 0.0202 (inactive) | -0.323 (inactive)
CARMRRHHHHAGNASASA [FS-2158] | 2.42 | 4.46 (active) | 5.23 (active)
CARHRRHHHQAGNASASA [FS-2337] | 2.13 | 3.45 | 4 (active)
CAHPHRTKREAGNASASA [FS-795] | 11.5 (active) | 12 (active) | 10.4 (active)
CAVPHPNIEEAGNASASA [HC839] | 0.645 (inactive) | -1.08 (inactive) | 0.089 (inactive)
CAQAGRSRKEAGNASASA [FS-950] | 0.322 (inactive) | -1.35 (inactive) | 0.565 (inactive)
CAHPKQEKRSAGNASASA [FS-1209] | -0.192 (inactive) | 1 (inactive) | 1.55
CALTERTKREAGNASASA [FS-1138] | 12.3 (active) | 13 (active) | 9.22 (active)
CAREKKAALEAGNASASA [FS-2656] | -1.1 (inactive) | 1.19 | 0.78 (inactive)
CAHPHRQRKEAGNASASA [FS-1009] | 2.12 | 4.93 (active) | 2.5
CALTESTLSTAGNASASA [HC1328] | -0.00854 (inactive) | 0.199 (inactive) | 1.01
CAHPKRAVREAGNASASA [FS-2864] | 8.59 (active) | 8.52 (active) | 7.41 (active)
CAHRSRKAKEAGNASASA [FS-1010] | 1.54 | 0.417 (inactive) | 1.2
